Source: PMC5540273 (PLoS ONE, 2017)

These molecules were tested on T1, RSK2(Kin.Dom.2-C-terminal). Conditions: concentration: 1 μM, replicates: in singlicate; n = 1.
T1 construct: gene RPS6KA3
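Further: KINOMEscan kinase panel screen.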

SMILES	%Inh [%]
CNCc1ccc2nc(NC(=O)c3ccc(C(C)(C)C)cc3)cn2c1	37
Nc1nccc(-c2c(-c3ccc(F)cc3)ncn2C2CCN(Cc3ccccc3)CC2)n1 [SB-219980]	0
CNc1nc(-c2ccc3c(N)n[nH]c3c2)cc(N2C[C@@H](C(=O)NC3CCCCC3)OC[C@H]2C)n1 [GSK2375584]	14
O=c1cc(N2CCOCC2)nc2n(Cc3cccc(Cl)c3Cl)c3ccccc3n12 [GSK2299009]	53
COc1ccc(Nc2nccc(N3CCC(NC(=O)C(C)c4ccc(Cl)cc4)C3)n2)cc1 (centres unmarked) [GSK1379735]	7
Cn1cnc2c(N)ncnc21 [SKF-97623]	0
Fc1ccc(-c2nc3n(c2-c2ccncc2)CCS3)cc1 [GI98581]	7
COC(=O)c1cccc(NC(=O)NC2CCN(c3ccnc(Nc4ccc(OC)cc4)n3)C2)c1 (centres unmarked) [GSK1379746]	0
Cn1cncc1-c1cc2c(Nc3ccc(OCc4ccccc4)cc3)ncnc2cn1 [GW281179]	0
CNC(=O)c1ccc(C)c(-n2c(C)cc(OCc3ccc(F)cc3F)c(Br)c2=O)c1	0
CC(=O)c1c(C)c2cnc(Nc3ccc(N4CCNCC4)cn3)nc2n(C2CCCC2)c1=O	0
COc1ccc(CSc2nnc(-c3ccc4c(c3)CCO4)o2)cc1	3
COc1ccc(CSc2nnc(-c3ccc4nccn4c3)o2)cc1C(F)(F)F	10
CN1c2ccc(-c3ccc(C(N)=O)cc3)cc2-c2[nH]ncc2S1(=O)=O	35
